aSyn UTR act – Activators via SNCA 5'UTR binding, MLPCN. hit rate 7.1% among 300,000. activity score, % (tested at 7.5 µM), hits read low. alpha-synuclein 5'UTR reporter, activators screen. AID 1814, 2009; in the data active = activity score below about -60%
Numbers without * were called inactive. The list is a sample of the results.

SMILES | aSyn UTR act
Cc1ccc(Nc2ncnc3nc[nH]c23)cc1Cl | -146*
COCCNc1c(-c2ccc(OC)cc2)nc2ccc(Cl)cn12 | -117*
CCN1CCN(Cc2ccccc2NC(=O)Nc2ccc(C)cc2)CC1 | -170*
Cc1nc2ccc(NC(=O)N(C)c3ccccc3)cc2s1 | -119*
CCCCC[n+]1ccn(C2=C([O-])c3ccccc3C(=O)/C2=N\S(=O)(=O)c2ccc(Cl)cc2)c1 | 48
CSc1ccccc1NC(=O)c1cc(-c2cccs2)on1 | -235*
Cc1ccc(C(=O)Sc2cccccc2=O)cc1 | -109*
CC1(C)CC(=O)C(C(=O)/C=C/c2ccco2)C(=O)C1 | -73*
COc1cccc(Cn2c(N)c(C#N)c3nc4ccccc4nc32)c1OC | 53
Cc1cccc(Nc2nc3c(s2)CCCC3)c1 | -257*
CC(=O)Nc1ccc(S(=O)(=O)N/N=C/c2ccc(C)s2)cc1 | -137*
CCOC(=O)c1c(C)oc2c1c(CN1CCN(C(=O)OCC)CC1)c(O)c1ccccc12 | -205*
O=C(N/N=C\c1ccc(F)cc1)c1ccc(F)cc1 | -132*
COC(=O)c1ccc2[nH]c3c(c2c1)CC(C)CC3 (stereo not drawn) | -96*
Brc1cc2c(cc1/C=N/Nc1nc3ccccc3s1)OCO2 | -117*
CCc1ccc(NC(=O)c2ccccc2Br)cc1 | -144*
CCn1c(-c2ccc(N(C)C)cc2)nc2ccccc21 | -97*
Cc1ccc(C(=O)NCCn2cc(SCC(=O)Nc3nnc(C)s3)c3ccccc32)cc1 | -109*
Cc1ccc(-c2csc(N3C(=N)SCC3=O)n2)cc1 | -162*
CN(C)c1oc(-c2ccc(OCc3ccccc3)cc2)nc1C#N | -109*
OC(c1cc(-c2ccc(C(F)(F)F)cc2)nc(C(F)(F)F)c1)C1CCCCN1 (stereo not drawn) | 103
Cc1ccc(CNc2nc(Cl)c(C#N)s2)cc1 | -146*
COC(=O)c1c(C)[nH]c(C(=O)/C=C/c2ccccc2Cl)c1C | -302*
Cc1occc1C(=O)Nc1ccc2c(c1)CCC2 | -188*
CCOc1ccc(/C=C2\CCc3ccccc3C2=O)cc1 | -170*
SMILES | aSyn UTR act
O=C(Cn1cnc2ccccc2c1=O)Nc1ccc2c(c1)OCO2 | -120*
COc1ccc(C2C(CC(=O)O)=C(Nc3ccccc3)C(=O)N2c2ccccc2)cc1 (stereo not drawn) | -86*
COc1ccc(C(=O)Nc2cc(OC)nc(OC)n2)cc1 | -125*
CCOc1ccc(-c2csc(Cn3c(CN4CCN(C)CC4)nc4ccccc4c3=O)n2)cc1 | -66*
CC(Oc1ccc(Cl)cc1Cl)c1nc(-c2ccc(NC(=O)c3cccnc3)cc2)no1 (stereo not drawn) | 92
COc1cccc2cc(CC(=O)c3ccccc3)c(=O)oc12 | -147*
CN(C)CCCNc1oc(/C=C/c2ccccc2)nc1C#N | -88*
O=C(OCn1ncc(Cl)c(Cl)c1=O)c1ccc(C(F)(F)F)cc1 | -117*
Cc1noc(C)c1C(=O)Nc1nc2ccc(S(C)(=O)=O)cc2s1 | -70*
COc1ccc(CNC(=O)c2c(C)oc3c2C(=O)c2ccccc2C3=O)cc1 | 103
Cn1nccc1C(=O)Nc1sc2c(c1C#N)CCCC2 | -100*
Cc1cnc(C(=O)Nc2nccs2)cn1 | -81*
Cc1ccc(Nc2n[nH]c(C)c2[N+](=O)[O-])cc1C | -164*
COc1ccccc1C(=O)Nc1cc2ccccc2oc1=O | -172*
CC(=O)Nc1nonc1NC(=O)c1ccc(C(C)(C)C)cc1 | -153*
CCN(Cc1ccccc1)C(=O)CCCOc1ccccc1 | -91*
CC(/C=N/NC(=O)c1ccccc1F)=C\c1ccccc1 | -138*
CC(Sc1nnc(NC2CCCCC2)s1)C(=O)Nc1ccc2c(c1)C(=O)c1ccccc1C2=O (stereo not drawn) | -79*
COc1cc(SC)ccc1C(=O)Nc1ccccc1 | -184*
O=[N+]([O-])c1ccc2oc(-c3ccccc3)nc2c1 | -236*
O=[N+]([O-])c1ccc(Nc2ccc3ccccc3c2)nc1 | -168*
O=C(N/N=C/c1ccc(Br)s1)c1c[nH]c2ccccc12 | -152*
O=C(O)c1cc(N/N=C/c2ccc3c(c2)OCO3)ccc1Cl | -73*
C#CC[N+](C)(C)CCCCCCCCCC | 75
Cc1cc(C)c(O)c(-c2cc(C(=O)Nc3cccnc3)[nH]n2)c1 | -108*
SMILES | aSyn UTR act
Cc1ccc(NC(=O)CSc2nnc(-c3ccccc3C)o2)cc1C | -89*
CC(=O)c1c(C)[nH]c(C(=O)Nc2ccccc2Cl)c1C | -63*
O=C(Nc1ccc(Br)cn1)c1ccc2ccccc2c1 | -83*
O=c1cc(-c2ccc(O)c(O)c2)oc2cc(O)cc(O)c12 | -207*
COc1ccc(-c2nc(-c3ccncc3)no2)cc1OC | -121*
Cc1nc2sc(C(=O)OC(C)C)c(N)c2c(C)c1C | -190*
COc1ccc2oc(-c3ccco3)cc(=O)c2c1 | -129*
CCC(=O)Nc1cccc(NC(=S)NC(=O)c2ccccc2)c1 | -183*
O=C(CSc1nnc2ccccn12)Nc1ccc2c(c1)OCCO2 | -122*
O=C(Oc1ccc(NC2=C(Cl)C(=O)c3ccccc3C2=O)cc1)c1ccc([N+](=O)[O-])cc1 | -109*
N/C(=N\N=C\c1ccc([N+](=O)[O-])cc1)c1nonc1N | -154*
Cc1onc(-c2ccccc2)c1C(=O)NC(=S)NNC(=O)c1ccccc1O | 63
Cc1ccccc1SCCNC(=O)CCc1ccccc1 | -64*
O=C(Nc1ccccc1[N+](=O)[O-])c1ccc(S(=O)(=O)N2CCCC2)cc1 | -131*
COc1ccccc1-c1noc(-c2ccco2)n1 | -129*
COc1ccc(-c2cc(O)cc(O)c2)cc1 | -143*
Clc1ccc(-n2ncc3c(NCc4ccccn4)ncnc32)cc1 | -123*
O=c1oc2c(CN3CCOCC3)c(O)ccc2c2ccccc12 | -72*
Cc1csc(SCc2nnc(-c3ccccc3Br)o2)n1 | -88*
Cc1ccc2nc(NC(=O)C3CCCN(S(=O)(=O)c4cnc[nH]4)C3)sc2c1 (stereo not drawn) | -128*
CCSc1nn2c(=O)c3ccccc3nc2s1 | -120*
CN(C)/C=C/C(=O)c1ccc(Oc2ccccc2)cc1 | -136*
COc1ccc(Oc2ccc(/C=C/C(=O)c3ccc(O)cc3)cc2[N+](=O)[O-])cc1 | -97*
COC(=O)Nc1nc(-c2ccccc2)c(C(=O)c2ccccc2)s1 | 100
CN1CCC(Oc2ccc(Sc3ccccc3)cc2)CC1 | -77*
SMILES | aSyn UTR act
COc1cc(O)cc(O)c1C(=O)/C=C/c1ccccc1 | -140*
O=C(CSCc1ccccc1Cl)N1CCN(c2ccccn2)CC1 | -82*
O=C(c1ccco1)N1CCCC(Nc2ccc3c(c2)OCCO3)C1 (stereo not drawn) | -79*
COc1ccc2nc(N3C(=O)C(O)=C(C(=O)c4ccco4)C3c3ccccc3OC)sc2c1 (stereo not drawn) | -114*
NC(=O)CSc1nc2cccnc2n1-c1ccc(F)cc1 | 52
N#Cc1nc(-c2ccc(F)cc2)oc1NCCCn1ccnc1 | -90*
O=c1c2ccccc2nc(-c2ccco2)n1Cc1ccccc1 | -214*
Cc1ccc(OCCSc2ncnc3nc[nH]c23)cc1 | -67*
COc1ccc(C(=O)c2c(C(F)(F)F)oc3c2C(=O)c2ccccc2C3=O)cc1 | 109

Bioassay records as filed in PubChem BioAssay.
